# Source: PubChem BioAssay
# Active and inactive are the calls of the source.
# Tests used:
# [1] = test system: Plasmodium falciparum Sir2 (PF13_0152, Sir2A); test: Plasmodium falciparum Sir2A binding compounds – biochemical, small-molecule microarray, 635 nm fluorescence, primary screen (AID 1098); settings: fluorescence 635 nm, higher = more signal;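 note: score merges spot fluorescence intensity with its signal-to-noise ratio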
# [2] = probe aDKK1 binding to arrayed compounds – biochemical, biotinylated probe, 635/667 nm fluorescence, primary screen (AID 1099); settings: small-molecule microarray, higher = more signal;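 note: score merges 667nm spot fluorescence with signal to noise across triplicate slides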
# [3] = probe aCHRDL2 binding to arrayed compounds – biochemical, biotinylated probe, 635/667 nm fluorescence, primary screen (AID 1100); settings: small-molecule microarray, higher = more signal
# [4] = change in splice reporter luminescence, either direction, cell-based, HEK293, spliceosome inhibition project, primary screen (AID 1101); settings: HEK293 splicing luciferase reporter, 24 h, higher = more signal, called active from +8 up or from −8 down;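 note: HEK293 cells carrying a splicing-competent luciferase reporter gene; test concentration not given here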
# [5] = biological target: Fibroblast growth factor 10 (Homo sapiens) (UniProt O15520); test: compounds binding fibroblast growth factor 10 – biochemical, small-molecule microarray, 635 nm fluorescence, primary screen (AID 1102); settings: FGF10 binding, fluorescence 635 nm, higher = more signal
# Sequence of Fibroblast growth factor 10 (Homo sapiens) (O15520 whole entry, looked up): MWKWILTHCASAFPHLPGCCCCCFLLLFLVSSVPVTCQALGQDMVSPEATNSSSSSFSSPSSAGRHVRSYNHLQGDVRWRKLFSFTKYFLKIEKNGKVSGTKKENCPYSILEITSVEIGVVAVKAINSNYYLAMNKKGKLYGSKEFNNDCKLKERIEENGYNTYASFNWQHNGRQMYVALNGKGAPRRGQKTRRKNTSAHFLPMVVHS
# [6] = test system: glycogen synthase kinase-3 (GSK3A per assay name; protocol says GSK3B); test: compounds binding glycogen synthase kinase-3 – biochemical, small-molecule microarray, 635 nm fluorescence, GSK3A, primary screen (AID 1103); settings: fluorescence 635 nm, higher = more signal; note: the record names both GSK3A and GSK3B
# [7] = biological target: Epidermal growth factor receptor (Homo sapiens) (UniProt P00533); test: compounds binding epidermal growth factor receptor – biochemical, small-molecule microarray, 635 nm fluorescence, primary screen (AID 1104); settings: EGFR binding, higher = more signal;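 note: score merges 667 nm emission intensity with spot signal to noise over triplicate slides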
# Sequence of Epidermal growth factor receptor (Homo sapiens) (P00533 whole entry, looked up): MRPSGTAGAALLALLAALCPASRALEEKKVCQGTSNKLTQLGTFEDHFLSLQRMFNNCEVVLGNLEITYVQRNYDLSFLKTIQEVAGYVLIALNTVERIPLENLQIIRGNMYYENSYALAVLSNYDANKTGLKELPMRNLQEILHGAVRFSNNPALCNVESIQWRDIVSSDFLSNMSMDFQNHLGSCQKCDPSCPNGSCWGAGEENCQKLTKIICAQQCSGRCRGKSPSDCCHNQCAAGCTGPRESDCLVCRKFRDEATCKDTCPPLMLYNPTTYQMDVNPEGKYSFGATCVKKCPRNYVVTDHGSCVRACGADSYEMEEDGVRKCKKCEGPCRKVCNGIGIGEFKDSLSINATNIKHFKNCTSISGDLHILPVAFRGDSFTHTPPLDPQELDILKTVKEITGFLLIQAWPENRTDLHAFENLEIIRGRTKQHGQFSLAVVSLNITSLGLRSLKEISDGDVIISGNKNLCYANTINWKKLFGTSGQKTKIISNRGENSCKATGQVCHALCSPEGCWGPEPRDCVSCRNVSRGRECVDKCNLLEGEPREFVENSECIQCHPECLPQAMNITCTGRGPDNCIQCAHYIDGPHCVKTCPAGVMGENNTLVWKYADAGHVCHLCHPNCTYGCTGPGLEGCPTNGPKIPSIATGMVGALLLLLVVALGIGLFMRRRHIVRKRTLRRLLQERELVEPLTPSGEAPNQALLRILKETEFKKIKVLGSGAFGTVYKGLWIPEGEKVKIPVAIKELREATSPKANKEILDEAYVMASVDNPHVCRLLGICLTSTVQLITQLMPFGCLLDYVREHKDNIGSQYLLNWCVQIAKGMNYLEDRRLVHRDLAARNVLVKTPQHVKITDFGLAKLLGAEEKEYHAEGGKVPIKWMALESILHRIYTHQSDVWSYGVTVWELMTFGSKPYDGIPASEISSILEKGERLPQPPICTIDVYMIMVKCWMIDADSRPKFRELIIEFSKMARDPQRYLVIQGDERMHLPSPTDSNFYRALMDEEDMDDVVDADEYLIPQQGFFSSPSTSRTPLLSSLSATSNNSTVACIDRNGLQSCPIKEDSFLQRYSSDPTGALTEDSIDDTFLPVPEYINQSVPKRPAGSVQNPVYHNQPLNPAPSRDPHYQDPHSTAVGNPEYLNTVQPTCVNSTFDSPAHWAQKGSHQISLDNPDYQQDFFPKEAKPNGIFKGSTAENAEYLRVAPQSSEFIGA
# [8] = biological target: Follistatin-related protein 3 (Homo sapiens) (UniProt O95633); test: compounds binding follistatin-related protein 3 – biochemical, small-molecule microarray, 635 nm fluorescence, primary screen (AID 1105); settings: FSTL3 binding, higher = more signal;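 note: score merges emission near 667 nm and signal to noise per printed spot across three slides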
# Sequence of Follistatin-related protein 3 (Homo sapiens) (O95633 whole entry, looked up): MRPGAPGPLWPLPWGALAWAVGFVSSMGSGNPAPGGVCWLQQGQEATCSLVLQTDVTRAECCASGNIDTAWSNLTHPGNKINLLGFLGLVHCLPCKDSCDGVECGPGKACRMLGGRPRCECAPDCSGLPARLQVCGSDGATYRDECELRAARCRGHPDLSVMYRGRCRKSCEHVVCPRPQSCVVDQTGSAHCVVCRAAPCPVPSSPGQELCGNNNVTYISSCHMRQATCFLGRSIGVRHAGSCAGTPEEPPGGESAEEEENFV
# [9] = biological target: Dickkopf-related protein 1 (Homo sapiens) (UniProt O94907); test: small molecules binding DKK1 protein – biochemical, small-molecule microarray, 635 nm fluorescence scan, primary screen (AID 1106); settings: higher = more signal;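 note: score merges emission near 667 nm with signal to noise over three replicate slides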
# Sequence of Dickkopf-related protein 1 (Homo sapiens) (O94907 whole entry, looked up): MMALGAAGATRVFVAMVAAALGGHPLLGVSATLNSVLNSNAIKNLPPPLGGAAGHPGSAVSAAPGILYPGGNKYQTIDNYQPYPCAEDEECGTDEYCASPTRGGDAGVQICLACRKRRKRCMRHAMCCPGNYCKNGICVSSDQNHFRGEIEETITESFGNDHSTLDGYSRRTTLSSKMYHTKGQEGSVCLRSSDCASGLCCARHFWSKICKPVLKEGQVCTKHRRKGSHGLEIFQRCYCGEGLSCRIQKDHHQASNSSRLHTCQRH
# [10] = test system: Inhibin beta A chain (activin A); test: small molecules binding activin A – biochemical, small-molecule microarray, 635 nm fluorescence scan, primary screen (AID 1107); settings: INHBA, higher = more signal;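 note: mouse activin A protein probed at 4.33 µg/mL on printed slides; score merges bound-protein fluorescence near 667 nm with spot signal-to-noise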
# [11] = test system: Human papillomavirus type 1a protein E7 (residues 44-93); test: small molecules binding HPV E7 44-93 – biochemical, small-molecule microarray, residues 44-93, 635 nm fluorescence, primary screen (AID 1108); settings: fluorescence 635 nm, higher = more signal;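 note: E7 fragment applied at 1 µg/mL in TBST for 1 h at 4 C; score combines spot fluorescence with its signal to noise ratio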
# [12] = hepatitis C replication reporter changes, two-sided – Huh7 cells, luciferase reporter, HCV replication inhibitor project, primary screen (AID 1109); settings: Huh7 HCV replicon luciferase reporter, 48 h; higher = more signal;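 note: huh7 hepatoma cells harbouring a luciferase neomycin HCV replicon reporter; luciferase luminescence as measure of HCV replicon replication; test concentration not given here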
# [13] = biological target: Left-right determination factor 2 (Homo sapiens) (UniProt O00292); test: small molecules binding LEFTY2 protein – biochemical, small-molecule microarray, 635 nm fluorescence scan, primary screen (AID 1110); settings: higher = more signal
# Sequence of Left-right determination factor 2 (Homo sapiens) (O00292 whole entry, looked up): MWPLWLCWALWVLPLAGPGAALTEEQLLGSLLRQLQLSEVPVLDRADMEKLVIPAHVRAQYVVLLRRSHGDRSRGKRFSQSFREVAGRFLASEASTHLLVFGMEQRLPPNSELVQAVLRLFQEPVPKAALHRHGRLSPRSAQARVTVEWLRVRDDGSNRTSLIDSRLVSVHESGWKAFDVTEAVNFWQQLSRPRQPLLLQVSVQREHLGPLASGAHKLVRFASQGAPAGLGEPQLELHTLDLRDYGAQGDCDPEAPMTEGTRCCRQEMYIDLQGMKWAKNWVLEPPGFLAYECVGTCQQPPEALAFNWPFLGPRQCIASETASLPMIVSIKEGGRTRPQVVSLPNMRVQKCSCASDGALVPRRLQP
# [14] = biological target: Calmodulin-1 (Homo sapiens) (UniProt P0DP23); test: small molecules binding calmodulin-1 with EGTA – biochemical, small-molecule microarray, Cy5-labelled CALM1, profiling panel (AID 1111); settings: Cy5-CALM1 binding fluorescence, higher = more signal;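 note: labelled calmodulin applied in Tris saline Tween buffer holding calcium plus EGTA and DTT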
# [15] = biological target: Calmodulin-1 (Homo sapiens) (UniProt P0DP23); test: small molecules binding Ca-loaded calmodulin-1 – biochemical, small-molecule microarray, Cy5-labelled CALM1, plus calcium, artefact control for SMM control-protein annotation, profiling panel (AID 1112); settings: Cy5-CALM1 binding fluorescence, higher = more signal;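 note: score merges spot fluorescence with signal to noise from triplicate slides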
# [16] = probe aWnt5a binding to arrayed compounds – biochemical, biotinylated probe, 635/667 nm fluorescence, primary screen (AID 1113); settings: small-molecule microarray, higher = more signal;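 note: score merges 667 nm fluorescence intensity with signal-to-noise per printed feature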
# [17] = probe aShh binding to arrayed compounds – biochemical, biotinylated probe, 635/667 nm fluorescence, primary screen (AID 1114); settings: small-molecule microarray, higher = more signal;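 note: probe is biotin-labelled aShh protein from a stem cell growth factor screen; measures binding of labelled protein to compounds printed on the slide; score merges feature fluorescence at 667 nm with signal-to-noise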
# [18] = probe aNog binding to arrayed compounds – biochemical, biotinylated probe, 635/667 nm fluorescence, primary screen (AID 1115); settings: small-molecule microarray, higher = more signal;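 note: probe is biotinylated aNog protein used at 0.15 µg/mL for 1 h at 4 C; z-score combines 667 nm fluorescence of each spot with its signal to noise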
# [19] = biological target: Torsin-1A-interacting protein 1 (Homo sapiens) (UniProt Q5JTV8); test: compound microarray binding of lysate hLAP1 – cell lysate, small-molecule microarray, COS7 lysate, 635/667 nm fluorescence, primary screen (AID 1116); settings: 635 nm fluorescence, higher = more signal
# Sequence of Torsin-1A-interacting protein 1 (Homo sapiens) (Q5JTV8 whole entry, looked up): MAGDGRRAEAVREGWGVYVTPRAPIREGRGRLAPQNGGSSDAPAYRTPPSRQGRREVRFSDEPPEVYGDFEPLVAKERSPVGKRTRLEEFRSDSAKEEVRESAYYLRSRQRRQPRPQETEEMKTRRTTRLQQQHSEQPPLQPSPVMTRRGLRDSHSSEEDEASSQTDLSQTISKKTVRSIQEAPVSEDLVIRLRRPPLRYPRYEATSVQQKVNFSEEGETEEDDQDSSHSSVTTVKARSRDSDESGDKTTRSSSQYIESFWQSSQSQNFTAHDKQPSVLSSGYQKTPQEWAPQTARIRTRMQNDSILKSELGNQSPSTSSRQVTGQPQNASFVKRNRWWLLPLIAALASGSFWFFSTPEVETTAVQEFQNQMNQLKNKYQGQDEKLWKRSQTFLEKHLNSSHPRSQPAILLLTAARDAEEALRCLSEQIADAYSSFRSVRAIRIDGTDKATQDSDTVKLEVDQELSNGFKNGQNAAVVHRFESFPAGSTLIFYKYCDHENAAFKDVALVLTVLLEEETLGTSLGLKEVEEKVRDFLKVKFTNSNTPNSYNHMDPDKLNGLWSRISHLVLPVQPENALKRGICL
# [20] = biological target: Alpha-bungarotoxin (Bungarus multicinctus) (UniProt P60615); test: compounds binding labelled alpha-BTX control protein – biochemical, small-molecule microarray, Alexa647 label, 635/667 nm fluorescence, artefact control for SMM control protein annotation, profiling panel (AID 1117); settings: alpha-BTX-A647 binding fluorescence, higher = more signal
# Sequence of Alpha-bungarotoxin (Bungarus multicinctus) (P60615 whole entry, looked up): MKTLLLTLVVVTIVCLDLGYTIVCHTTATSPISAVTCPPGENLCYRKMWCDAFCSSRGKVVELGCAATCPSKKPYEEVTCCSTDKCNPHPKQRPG
Structure (SMILES),composite z-score [1],composite z-score [2],composite z-score [3],z-score [4],composite z-score [5],composite z-score [6],composite z-score [7],composite z-score [8],composite z-score [9],composite z-score [10],composite z-score [11],z-score [12],composite z-score [13],composite z-score [14],composite z-score [15],composite z-score [16],composite z-score [17],composite z-score [18],composite z-score [19],composite z-score [20]
O=C1OCCC/C=C\[C@H]2OC34C=CCN(CCN5CCOCC5)C(=O)[C@H]3N(CCCCCCO)C(=O)[C@@H]4C12 (stereo not given in full),1.16,-0.0117,-0.0021,-1.4 (inactive),-0.145,0.229,-0.684,-0.0634,-0.528,1.41,-0.776,0.857,-0.311,-0.523,-0.909,-0.18,-0.0553,-0.103,1.52,-0.162
CN(C)c1ccc(C(O)C2C=CC3C(=O)N(c4ccccc4)C(=O)C3N2Nc2ccc([N+](=O)[O-])cc2)cc1 (stereo not given),1.53,0.604,1.16,-0.0025 (inactive),0.704,1.29,0.332,0.974,-0.204,1.4,1.37,-1.52,-0.162,0.603,-0.534,0.0809,0.0697,0.638,0.926,1.46
O=C1N(Cc2ccccc2)Cc2ccccc2[C@@H]2OC(c3ccc(OCCCO)cc3)=N[C@]12CCS(=O)(=O)c1ccccc1,0.596,-0.0422,1.05,0.0631 (inactive),1.04,0.309,0.607,0.291,-0.222,0.772,1.4,-1.84,0.347,0.729,0.264,-0.0758,0.265,-0.319,-0.0362,1.37
COCCOC(=O)N1C(=O)[C@@]2(c3cc(C#CC4=CCCCC4)ccc31)[C@H](C(N)=O)[C@H]1C(=O)O[C@H](c3ccccc3)[C@H](c3ccccc3)N1[C@@H]2c1ccccc1OCCO,1.46,0.195,0.367,-1.88 (inactive),1.24,1.32,0.32,0.733,0.707,0.455,0.22,-3.15,0.423,0.994,-0.121,0.0839,0.173,0.0157,1.25,1.69
CO[C@H]1O[C@H](CO)[C@@H](OC(=O)Nc2ccccc2-c2ccccc2)[C@H](OC(=O)Nc2ccc3c(c2)OCO3)[C@H]1OC(=O)Nc1ccc2c(c1)OCO2,1.38,0.244,0.485,-1.2 (inactive),1.24,1.32,0.17,1.43,0.298,0.752,1.29,1.54,0.395,0.58,-0.187,-0.0194,0.398,1.19,1.76,1.25
CN1C(=O)C2C=CC(C(O)c3cccc4ccccc34)N(N3CCCCC3)C2C1=O (stereo not given),1.52,1.11,1.21,1.81 (inactive),0.595,1.31,0.396,1.09,0.353,0.784,0.817,-0.474,0.349,2.23,1.02,-0.027,-0.0055,1.04,2.45,1.67
